In PubChem BioAssay (Tox21):
Records with an inconclusive call do not appear. Entries that show only a call come without a potency. Active and inactive are the calls of the source. Unless noted, calls follow the shape of the full dose curve.

What was measured:
[1] = Nuclear factor erythroid 2-related factor 2/antioxidant responsive element (Nrf2/ARE) small molecule agonists: qHTS cell viability counter screen in human keratinocytes (AID 1919968; active = well fitted curve in the direction sought with a large enough effect in the repeat runs; an effect the other way counts as inactive or inconclusive; also: nearly all actives have a fitted effect of over 55% in size)
Procedure, shortened: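 Cytotoxicity was multiplexed with the Nrf2/ARE luciferase assay in the same wells. Stably transfected HaCaT keratinocytes were treated with test compounds for 23 h at 37 C. Cell viability was then measured by CellTiter-Fluor fluorescence.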

[2] = Nuclear factor erythroid 2-related factor 2/antioxidant responsive element (Nrf2/ARE) small molecule agonists: luciferase reporter gene qHTS assay in human keratinocytes (AID 1919969); also: nearly all actives have a fitted effect of over 35% in size
[3] = target: KiSS-1 receptor (Homo sapiens) (UniProt Q969F8); assay: Human kisspeptin (KISS1R) small molecule agonists, calcium flux assay in KISS1R-HEK293 cells (AID 1920064; active = well fitted curve in the direction sought with a large enough effect in the repeat runs; an effect the other way counts as inactive or inconclusive)
Procedure, shortened: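 Agonist activity is monitored as intracellular calcium rise in engineered HEK293 cells carrying human KISS1R. Cells are dye-loaded for 1 h at 37 C before compound addition, and fluorescence is recorded for 3 min.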

[4] = G protein-coupled receptor (GPCR) small molecule agonists, calcium flux assay: HEK293 wild type cell line counter screen (AID 1920065)
Procedure, shortened: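 Seed cells, incubate 18 h (37 C, 5% CO2); add calcium dye, 1 h at 37 C; pin-transfer compounds, ATP control or DMSO; read fluorescence 480/540 nm each second for 3 min.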

[5] = p53 small molecule agonists, cell-based qHTS assay with human liver microsomes (AID 1963577)
Procedure, shortened: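 p53RE-bla reporter cells were pre-incubated 5 h at 37 C, then treated with compounds plus human liver microsomes (0.5 mg/mL final) and NADPH (0.5 mg/mL final) for 16 h at 37 C. Beta-lactamase activity was read by LiveBLAzer fluorescence after 2 h at room temperature.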

[6] = p53 small molecule agonists, cell-based qHTS assay with rat liver microsomes (AID 1963578)
Procedure, shortened: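 p53RE-bla cells were exposed to compounds together with rat liver microsomes (0.5 mg/mL final) and NADPH (0.5 mg/mL final) for 16 h at 37 C, then read by LiveBLAzer beta-lactamase fluorescence after 2 h at room temperature.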

[7] = p53 small molecule agonists, cell-based qHTS assay with human liver microsomes: qHTS cell viability counter screen (AID 1963579); also: nearly all actives have a fitted effect of over 45% in size
Procedure, shortened: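 p53RE-bla cells (4,000/well) were pre-incubated 5 h at 37 C, then given compounds in DMSO plus human liver microsomes (0.5 mg/mL final) and NADPH (0.5 mg/mL final) for 16 h at 37 C. Viability was read by CellTiter-Glo luminescence.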

[8] = p53 small molecule agonists, cell-based qHTS assay with rat liver microsomes: qHTS cell viability counter screen (AID 1963580); also: nearly all actives have a fitted effect of over 45% in size
Procedure, shortened: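 Counter screen for cytotoxicity under metabolic activation: rat liver microsomes and NADPH, 0.5 mg/mL final each, added with compounds to p53RE-bla HCT-116 cells; 16 h at 37 C, then ATP luminescence read.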

[9] = p53 small molecule agonists, cell-based qHTS assay: qHTS cell viability counter screen (AID 1963581); also: nearly all actives have a fitted effect of over 45% in size
Procedure, shortened: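 Viability was counter-screened in parallel with the p53 agonist reporter by measuring intracellular ATP luminescence in the same HCT-116 p53RE-bla wells after 16 h compound treatment at 37 C.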

[10] = p53 small molecule agonists, cell-based qHTS assay (AID 1963582; active = well fitted activation curve with a large enough effect in the signal ratio in the repeat runs, not every such curve was filed as active; the % refers to the signal ratio)
Procedure, shortened: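 Cells carrying a p53-responsive bla reporter are treated with test compounds for 16 h at 37 C; beta-lactamase activity is then detected with LiveBLAzer B/G FRET substrate after 2 h at room temperature.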

[11] = target: 5-hydroxytryptamine receptor 2A (Homo sapiens) (UniProt P28223); assay: 5-hydroxytryptamine receptor 2A (HTR2A) small molecule antagonists, cell-based qHTS assay (AID 1963586); also: nearly all actives have a fitted effect of over 45% in size
Procedure, shortened: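 CHO cells stably expressing human HTR2A were plated for 18 h at 37 C, then loaded with calcium dye for 1 h. Compounds were preincubated 5 min at room temperature before DOI (4 nM solution) was added. Kinetic fluorescence was read for 3 min.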

[12] = target: 5-hydroxytryptamine receptor 2A (Homo sapiens) (UniProt P28223); assay: 5-hydroxytryptamine receptor 2A (HTR2A) small molecule agonists, cell-based qHTS assay (AID 1963587); also: nearly all actives have a fitted effect of over 30% in size
Procedure, shortened: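 HTR2A-CHO cells, plated 18 h at 37 C/5% CO2, dye-loaded 1 h at 37 C; compounds in DMSO added by pin tool (agonist mode). Intracellular calcium flux read as kinetic fluorescence on FDSS over 2 min at 1 s intervals.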

[13] = target: Muscarinic acetylcholine receptor M1 (Homo sapiens) (UniProt P11229); assay: Cholinergic receptor muscarinic 1 (CHRM1) small molecule agonists, cell-based qHTS assay (AID 1963589); also: nearly all actives have a fitted effect of over 35% in size
Procedure, shortened: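 Cells were plated and incubated 18 h at 37 C/5% CO2, loaded with calcium dye for 1 h at 37 C, then treated with compounds in DMSO. Fluorescence was recorded kinetically at 1 sec intervals.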

[14] = cAMP Responsive Elements (CRE) small molecule agonists, cell-based qHTS assay (AID 1963590)
Procedure, shortened: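 Cells carrying a CRE-driven beta-lactamase reporter (HEK 293T) are seeded, incubated overnight (18 h), and treated with test compounds for 3 h at 37 C; reporter activity is then detected with a FRET substrate after 2 h at room temperature.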

[15] = cAMP Responsive Elements (CRE) small molecule antagonists, cell-based qHTS assay (AID 1963591; active = well fitted inhibition curve with a large enough effect in the signal ratio in the repeat runs, not every such curve was filed as active; the % refers to the signal ratio; also: potency is read from the fitted curve at half-maximal effect)
Procedure, shortened: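 Cells (CRE-bla HEK 293T, DMEM with 10% dialyzed FBS and 25 mM HEPES) are seeded and incubated 18 h. Compounds are added with NKH477 agonist at 0.25 uM final for 3 h, then FRET substrate for 2 h.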

[16] = target: Beta-2 adrenergic receptor (Homo sapiens) (UniProt P07550); assay: Adrenergic beta2 receptor (ADRB2) small molecule antagonists, cell-based qHTS assay (AID 1963592); also: series mostly up to about 92 µM; nearly all actives have a fitted effect of over 50% in size
Procedure, shortened: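 Assay format: CHO-ADRB2 cells, 18-20hr seeding at 37C/5% CO2, then compound plus 1nM isoproterenol agonist mix for 0.5hr RT. Homogeneous time-resolved fluorescence cAMP detection after 1hr, expressed as 665/615 nm ratio.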

[17] = target: Beta-2 adrenergic receptor (Homo sapiens) (UniProt P07550); assay: Adrenergic beta2 receptor (ADRB2) small molecule agonists, cell-based qHTS assay (AID 1963593);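 also: CHO cells stably overexpressing human ADRB2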
Procedure, shortened: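 CHO cells stably over-expressing ADRB2 were plated overnight at 37C, then dosed with compounds plus a stimulation mix containing 100uM IBMX and 25uM Ro-20-1724 for 0.5hr at room temperature. cAMP was measured by HTRF competition, 1hr.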

[18] = target: D(2) dopamine receptor (Homo sapiens) (UniProt P14416); assay: Dopamine D2 receptor (DRD2) small molecule agonists, cell-based qHTS assay (AID 1963594); also: nearly all actives have a fitted effect of over 35% in size
Procedure, shortened: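 HEK293 cells stably expressing DRD2 were cultured 24 h at 37 C, then given Ro20-1724 (0.1 mM final) and compounds for 10 min at room temperature. NKH477 (200nM) was then added for 30 min. cAMP was read by HTRF.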

[19] = target: D(2) dopamine receptor (Homo sapiens) (UniProt P14416); assay: Dopamine D2 receptor (DRD2) small molecule antagonists, cell-based qHTS assay (AID 1963595; active = well fitted inhibition curve with a large enough effect in the signal ratio in the repeat runs, with a control signal flat; the % refers to the signal ratio)
Procedure, shortened: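 Antagonist mode in DRD2-HEK293 cells: after compound addition with 0.1 mM Ro20-1724, cells received quinpirole (12 nM) and NKH477 (200 nM) for 30 min at room temperature; HTRF cAMP read after 1 h detection.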

[20] = target: Muscarinic acetylcholine receptor M1 (Homo sapiens) (UniProt P11229); assay: Cholinergic receptor muscarinic 1 (CHRM1) small molecule antagonists, cell-based qHTS assay (AID 1963588); also: nearly all actives have a fitted effect of over 40% in size
Procedure, shortened: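 Compounds were tested at 15 concentrations in three independent runs. Dye-loaded CHRM1-CHO cells were exposed 5 min at room temperature before stimulation by acetylcholine added at 50nM. Intracellular calcium was read kinetically on FDSS for 3 min.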

Sequence of Beta-2 adrenergic receptor (Homo sapiens) (P07550 whole entry, looked up): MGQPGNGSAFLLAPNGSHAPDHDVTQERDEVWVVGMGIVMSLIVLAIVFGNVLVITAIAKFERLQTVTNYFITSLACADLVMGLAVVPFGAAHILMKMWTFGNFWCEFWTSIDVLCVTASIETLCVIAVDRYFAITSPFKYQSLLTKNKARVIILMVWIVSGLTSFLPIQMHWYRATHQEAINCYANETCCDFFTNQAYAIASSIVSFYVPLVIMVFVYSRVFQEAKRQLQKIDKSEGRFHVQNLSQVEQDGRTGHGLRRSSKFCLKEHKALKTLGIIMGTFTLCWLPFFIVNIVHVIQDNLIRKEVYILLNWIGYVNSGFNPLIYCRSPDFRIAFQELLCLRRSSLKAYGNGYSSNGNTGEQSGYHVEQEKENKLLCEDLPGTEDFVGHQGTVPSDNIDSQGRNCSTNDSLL
Sequence of D(2) dopamine receptor (Homo sapiens) (P14416 whole entry, looked up): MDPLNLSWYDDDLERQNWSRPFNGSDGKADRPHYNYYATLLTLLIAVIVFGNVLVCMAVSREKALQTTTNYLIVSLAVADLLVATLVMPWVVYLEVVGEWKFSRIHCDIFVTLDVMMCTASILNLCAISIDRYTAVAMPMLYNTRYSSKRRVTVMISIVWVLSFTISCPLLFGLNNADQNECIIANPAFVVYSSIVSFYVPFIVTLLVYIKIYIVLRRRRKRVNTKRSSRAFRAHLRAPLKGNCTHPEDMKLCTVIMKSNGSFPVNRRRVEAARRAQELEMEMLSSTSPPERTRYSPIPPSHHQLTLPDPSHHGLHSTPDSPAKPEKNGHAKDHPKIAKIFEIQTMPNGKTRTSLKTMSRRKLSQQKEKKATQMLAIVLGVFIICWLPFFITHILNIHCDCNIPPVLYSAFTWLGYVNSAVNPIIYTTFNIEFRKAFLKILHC
Sequence of KiSS-1 receptor (Homo sapiens) (Q969F8 whole entry, looked up): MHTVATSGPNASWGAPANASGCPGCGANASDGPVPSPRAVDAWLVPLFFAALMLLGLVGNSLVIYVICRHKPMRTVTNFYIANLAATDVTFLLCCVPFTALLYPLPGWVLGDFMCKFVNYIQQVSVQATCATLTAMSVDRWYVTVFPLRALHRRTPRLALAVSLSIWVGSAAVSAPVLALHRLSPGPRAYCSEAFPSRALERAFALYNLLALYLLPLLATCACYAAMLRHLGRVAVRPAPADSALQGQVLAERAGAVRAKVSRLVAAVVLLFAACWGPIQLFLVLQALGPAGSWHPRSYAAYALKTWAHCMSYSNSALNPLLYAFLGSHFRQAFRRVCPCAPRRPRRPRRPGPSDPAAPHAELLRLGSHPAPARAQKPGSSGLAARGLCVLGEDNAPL
Sequence of 5-hydroxytryptamine receptor 2A (Homo sapiens) (P28223 whole entry, looked up): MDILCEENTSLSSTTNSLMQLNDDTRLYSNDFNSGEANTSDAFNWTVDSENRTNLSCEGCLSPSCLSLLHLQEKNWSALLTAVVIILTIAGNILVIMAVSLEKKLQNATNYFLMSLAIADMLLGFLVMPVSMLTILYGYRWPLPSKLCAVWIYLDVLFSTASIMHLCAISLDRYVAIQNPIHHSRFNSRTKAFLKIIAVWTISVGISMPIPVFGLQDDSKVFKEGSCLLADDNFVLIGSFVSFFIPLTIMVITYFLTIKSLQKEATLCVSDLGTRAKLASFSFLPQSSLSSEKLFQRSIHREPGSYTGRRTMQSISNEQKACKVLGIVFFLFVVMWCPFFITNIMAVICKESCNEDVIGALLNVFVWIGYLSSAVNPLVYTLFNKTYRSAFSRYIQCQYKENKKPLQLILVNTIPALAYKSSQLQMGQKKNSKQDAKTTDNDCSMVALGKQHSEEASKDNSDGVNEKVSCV
Sequence of Muscarinic acetylcholine receptor M1 (Homo sapiens) (P11229 whole entry, looked up): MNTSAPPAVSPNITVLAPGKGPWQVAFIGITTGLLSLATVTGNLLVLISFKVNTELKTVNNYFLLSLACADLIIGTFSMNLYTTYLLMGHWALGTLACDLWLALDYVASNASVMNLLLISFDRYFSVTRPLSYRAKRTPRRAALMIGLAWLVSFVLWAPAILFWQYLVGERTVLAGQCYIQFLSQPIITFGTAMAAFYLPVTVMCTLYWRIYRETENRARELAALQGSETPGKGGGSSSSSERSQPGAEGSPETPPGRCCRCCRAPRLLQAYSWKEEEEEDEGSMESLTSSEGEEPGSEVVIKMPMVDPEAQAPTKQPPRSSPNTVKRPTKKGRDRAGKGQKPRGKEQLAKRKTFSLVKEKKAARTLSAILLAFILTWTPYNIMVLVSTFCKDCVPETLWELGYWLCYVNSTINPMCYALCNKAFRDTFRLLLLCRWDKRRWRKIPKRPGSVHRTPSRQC

| SMILES | Potency [1] | Potency [2] | Potency [3] | Potency [4] | Potency [5] | Potency [6] | Potency [7] | Potency [8] | Potency [9] | Potency [10] | Potency [11] | Potency [12] | Potency [13] | Potency [14] | Potency [15] | Potency [16] | Potency [17] | Potency [18] | Potency [19] | Potency [20] |
| --- | --- | --- | --- | --- | --- | --- | --- | --- | --- | --- | --- | --- | --- | --- | --- | --- | --- | --- | --- | --- |
| CC(C)(C)C(=O)OCOC(=O)C1N2C(=O)CC2S(=O)(=O)C1(C)C (stereo not drawn) | inactive | inactive | inactive | inactive | inactive | inactive | inactive | inactive | inactive | inactive | inactive | inactive | inactive | inactive | 11.9 nM (active) | inactive | inactive | inactive | inactive |  |
| O=C(O)c1ccc(OCCN2CCCCC2)cc1 | inactive | inactive | inactive | inactive | inactive | inactive | inactive | inactive |  | inactive | inactive | inactive | inactive | inactive | inactive | inactive |  | inactive | inactive | inactive |
| O=S(O)CO | inactive | inactive | inactive | inactive | inactive | inactive | inactive | inactive | inactive |  | inactive | inactive | inactive | inactive | inactive | inactive | inactive | inactive | inactive | inactive |
| CCCOCCC | inactive | inactive | inactive | inactive | inactive | inactive | inactive | inactive | inactive | inactive | inactive | inactive | inactive | inactive |  | inactive | inactive | inactive | inactive | inactive |
| [Cl][Nd]([Cl])[Cl] | inactive | inactive | inactive | inactive | inactive | inactive | inactive | inactive | inactive | inactive | inactive | inactive | inactive | inactive | inactive | inactive | inactive | inactive | inactive |  |
| CC(=O)OCC(=O)Nc1cc(C#N)cc(NC(=O)COC(C)=O)c1Cl | inactive | inactive | inactive | inactive | inactive | inactive | inactive | inactive | inactive | inactive |  | inactive | inactive |  | inactive | inactive | inactive |  | inactive | inactive |
| C[C@]12CC[C@H]3[C@@H](CCC4=CC(=O)CC[C@@]43C)[C@@H]1CC[C@@H]2C(=O)CO | inactive | inactive | inactive | inactive | inactive | inactive | inactive | inactive | inactive | inactive |  | inactive | inactive |  |  | inactive | inactive | inactive | inactive | inactive |
